# Source: PubChem BioAssay AID449762 (Southern Research Specialized Biocontainment Screening …, 2010)
# Where “and” joins values, the source holds several entries; their conditions need not be identical. Equal entries are not always repeated. In all, about 330,000 compounds went through this assay and about 1,900 (0.58%) were called active. Inconclusive results (about 4%) are left out. Only a sample is shown. Measured potencies and affinities stand elsewhere. A number with no mark means an inactive call. No stated cut-off is given here; in the data, inconclusive means inhibition above about 70% without an active follow-up result; inactive means below that.
# Experiment: M. tuberculosis growth inhibition, HTS (AID 449762);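 further: bacterial growth assessed after seven days of incubation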
# Conditions: M. tuberculosis H37Rv growth inhibition, 7H9 media; at 25 µM; active compounds read high
row,SMILES,inhibition
1,COC(=O)CN(C(=S)Nc1ccc(F)cc1)C1CC(=O)N(c2ccccc2)C1=O (stereo not drawn),5.39%
2,O=C(O)/C(=C\c1ccc2ccccc2c1)c1cccc2ccccc12,2.24%
3,COc1ccc(/C=C2\Sc3ccc(C(=O)N4CCCC4)cc3N(C)C2=O)cc1OC,7.11%
4,CN1C(=O)/C(=C/c2ccccc2Cl)Sc2ccc(C(=O)N3CCCC3)cc21,69.8%
5,Cn1ncc([N+](=O)[O-])c1C(=O)Nc1ccc(-c2nc3ccccc3o2)cc1,1.46%
6,COc1ccc(/C=C/C(=O)NCCOc2ccc(C)cc2)cc1,-2.38%
7,NC(=O)CC(NC(=O)c1ccccc1)c1ccc(NC2CCCC2)c([N+](=O)[O-])c1 (stereo not drawn),0.75%
8,CN(C)CCCn1c2c(c(SCC(=O)Nc3cccc4ccccc34)nc1=O)CCC2,0.83%
9,c1ccc(C[C@H]2CNCCN2CCc2cccc3ccccc23)cc1,53.6%
10,Fc1cccc(CCN2CCNC[C@@H]2Cc2ccccc2)c1,-4.28%
11,CCOC(=O)N1CCC(NC(=O)C2CCN(S(=O)(=O)c3cnc[nH]3)CC2)CC1,-6.34%
12,Cc1ccc(S(=O)(=O)N2CCN(C(=O)Cn3c(=O)oc4ccccc43)CC2)c(C)c1,3.86%
13,CC(C)N(C(=O)[C@H]1CC(CC(=O)NCc2ccco2)C(=O)N2CCc3c([nH]c4ccccc34)[C@]12C)C(C)C (stereo partly drawn),2.78%
14,O=S(=O)(c1ccc(F)cc1)n1ccc2cccnc21,4.44%
15,Cc1nc2ccc(-c3nc4ccccc4o3)cc2[nH]1,8.75%
16,Nc1ccc(-c2nc3ccccc3o2)cc1,49%
17,COc1ccc(/C=N/NC(=O)c2cc3c(ccc4ccccc43)o2)cc1OC,11.8%
18,Cc1ccc2nc(N3C(=O)C(O)=C(C(=O)c4cc5ccccc5o4)C3c3cccs3)sc2c1 (stereo not drawn),-1.99%
19,Cc1ccc2nc(N3C(=O)C(O)=C(C(=O)c4ccco4)C3c3cccs3)sc2c1 (stereo not drawn),-7.92%
20,COc1ccc(CNC(=O)c2cccc(NC3=NC4CS(=O)(=O)CC4S3)c2)cc1 (stereo not drawn),-9.1%
21,CCN1/C(=C/C=C/C=C/C=C/c2sc3ccccc3[n+]2CC)Sc2ccccc21,5.11%
22,CC[n+]1ccccc1/C=C1\Sc2ccc(C)cc2N1C,6.67%

row,SMILES,inhibition
1,Cc1cc(C)n(-c2ccc(Cl)c(C(=O)OCC(=O)N3CCCCC3C)n2)n1 (stereo not drawn),-1.17%
2,C/C(=N\NC(=O)c1nnn(-c2nonc2N)c1CN(C)c1ccccc1)c1ccc(O)cc1,-0.5%
3,C/C(=N\NC(=O)c1nnn(-c2nonc2N)c1CN(C)c1ccccc1)c1ccccc1O,12.9%
4,Cc1ccc(C)c(OC(=O)C2CSC3(C)CCC(=O)N23)c1C (stereo not drawn),-8.22%
5,Cc1ccc(NS(=O)(=O)c2ccc(Cl)c(C(=O)Nc3ccccc3-c3nc4ccccc4[nH]3)c2)cc1C,4.41%
6,CCC(NC(=O)c1ccccc1NC(=O)c1ccco1)C(=O)NNC(=O)c1ccc(OC)cc1 (stereo not drawn),-4.34%
7,O=C(Nc1cc(Cl)cc(Cl)c1)C1C2C=CC3(O2)C1C(=O)N(CCCN1CCOCC1)C3C(=O)NC1CCCCC1 (stereo not drawn),-1.97%
8,CCOC(=O)Cn1c(Br)nc2c1c(=O)[nH]c(=O)n2C,2.17%
9,Cc1ccc(C2C(C#N)=C(N)Oc3n[nH]c(C)c32)cc1 (stereo not drawn),2.2%
10,Cc1[nH]nc2c1C(c1ccc(-c3ccccc3C#N)o1)C(C#N)=C(N)O2 (stereo not drawn),16.8%
11,CCN(c1ccccc1)S(=O)(=O)c1ccc(C(=O)Nc2ccncc2)cc1,48.8%
12,Cc1ccc2ncnc(NCCC(=O)O)c2c1,-11.8%
13,NC(=O)CSc1nnc(NC(=O)c2ccc(S(=O)(=O)N3CCCCC3)cc2)s1,4.86%
14,Fc1ccc2cnc(-c3ccccc3)c(-c3ccc(C(F)(F)F)cc3)c2c1,39.5%
15,COc1cc2cnc(-c3ccccc3)c(-c3cc(OC)c(OC)c(OC)c3)c2cc1OC,27.5%
16,CC(C)(C)c1ccc(OCCC(=O)NC2=NCCS2)cc1,48.1%
17,CCOc1ccc(OCCCC(=O)NC2=NCCS2)cc1,1.39%
18,O=c1ccc(-c2ccccc2)nn1Cc1ccccc1F,4.51%
19,COc1ccc(-c2cc(C(=O)NC(C)c3ccccn3)c3ccccc3n2)cc1OC (stereo not drawn),-9.49%
20,CC1=NN(c2ccccc2)C(=O)C1C(=O)c1cc([N+](=O)[O-])cc([N+](=O)[O-])c1 (stereo not drawn),-4.74%
21,CCCCCCCN1N=C(C)C(C(=O)c2ccccc2)C1=O (stereo not drawn),64.7%
22,CN1CC(=O)N2C(c3cccc([N+](=O)[O-])c3)c3[nH]c4ccccc4c3C[C@H]2C1=O (stereo partly drawn),6.28%

row,SMILES,inhibition
1,CCOc1cc2c3c(c1)C1(Nc4ccccc4S1)C(=O)N3C(C)(C)CC2C (stereo not drawn),22.3%
2,CCOc1cc2c3c(c1)C1(OCCO1)C(=O)N3C(C)(C)CC2C (stereo not drawn),8.79%
3,O=C(CN1CCN(c2ccccc2)CC1)NC(=O)NCc1ccco1,-5.69%
4,CC(=O)Nc1ccc(S(=O)(=O)N(C)CC(=O)NC2=NCCS2)cc1,-7.06%
5,CC1=NC(C)(C)Cc2ccccc21,-5.42%
6,CC1(C)CC(=O)C(C2=NC(C)(C)Cc3ccccc32)=C(O)C1,-7.77%
7,O=C(CN(C(=O)c1ccccc1)N1C(=O)CCC1=O)c1cccs1,-6.33%
8,CN1CC(=O)N(CC(=O)N2N=C(c3ccc(Cl)cc3)CC2c2ccco2)C1=O (stereo not drawn),22.3%
9,CCC1(CC)NC(=O)N(CC(=O)N2N=C(c3ccc(Cl)cc3)CC2c2ccco2)C1=O (stereo not drawn),3.27%
10,O=C(N[C@@H]1C/C=C\C[C@@H](CC(=O)N(CCO)Cc2ccccc2)C(=O)N[C@@H](c2ccccc2)COC1=O)OCC1c2ccccc2-c2ccccc21,3.32%
11,COc1cc2sc(-c3ccc(S(C)(=O)=O)cc3)c(C(=O)NCCCCO)c2cc1OC,4.06%
12,CCc1c(C)nc(N2CCN(c3cccc(OC)c3)CC2)[nH]c1=O,-3.6%
13,Cc1ccc(-c2nc3ccc(Cl)cc3c(=O)n2O)cc1,54.8%
14,O=c1c2ccccc2nc(-c2ccc([N+](=O)[O-])cc2)n1O,30.3%
15,CSCCCNC(=S)Nc1ccc(N2CCOCC2)cc1N1CCOCC1,6.87%
16,Cc1cc(C)c(C(=O)COC(=O)c2nn(C)c(=O)c3ccccc23)cc1C,-5.14%
17,Cc1ccc(Sc2ccc(C(=O)N3CCOCC3)cc2[N+](=O)[O-])cc1,0.73%
18,O=C(O)/C=C/C(=O)Nc1ccc(O)cc1,-6.75%
19,O=C(O)/C=C/C(=O)Nc1ccc(C(=O)c2ccccc2)cc1,3.27%
20,CC(=O)C[C@H](O)CC(=O)[C@H]1OC(=O)[C@H](C)CCCCc2ccccc21,-1.44%
21,O=C(O)c1cc(N/N=C/c2ccc(-c3ccc(F)cc3)o2)ccc1Cl,13.7%
22,CCCn1c(CCC(=O)Nc2ccccc2Cc2ccccc2)nc2cc(S(=O)(=O)N3CCOCC3)ccc21,-3.41%

row,SMILES,inhibition
1,CCOc1ccc2noc3c2c1C(=O)c1ccccc1-3,6.97%
2,COc1ccc2noc3c2c1C(=O)c1ccccc1-3,38.9%
3,NC(=O)COc1ncnc2scc(-c3ccc(F)cc3)c12,-9.11%
4,c1ccc(-c2nccc(-c3ccc(-n4cnc5ccccc54)cc3)n2)cc1,16%
5,c1ccc2c(c1)ncn2-c1ccc(-c2ccnc(-c3ccncc3)n2)cc1,-0.53%
6,CCN(CC)S(=O)(=O)c1cccc(C(=O)NCCCn2ccnc2)c1,3.66%
7,CN1CCc2cccc3c2C1Cc1ccc(O)c(O)c1-3 (stereo not drawn),35.5%
8,CN1CCc2cccc3c2[C@H]1Cc1ccc(O)c(O)c1-3,29.9% and 14.3% and 5.91%
9,COCCCNc1ncnc2sc3c(c12)CCC(C)C3 (stereo not drawn),13.1%
10,CC1CCc2c(sc3ncnc(NCCN4CCOCC4)c23)C1 (stereo not drawn),1.22%
11,COc1cc(C)cc(CN2CC=C(c3ccccc3)CC2)c1O,4.09%
12,Cn1nc(C(=O)NCC(c2cccs2)N2CCOCC2)c2ccccc2c1=O (stereo not drawn),-7.54%
13,CCc1c(C)nc2cc(-c3cc(OC)cc(OC)c3)nn2c1N1CCN(CCN2CCOCC2)CC1,-1.99%
14,CCOCCN1CCN(c2c(C)c(C)nc3cc(-c4cc(OC)cc(OC)c4)nn23)CC1,-16.2%
15,COc1ccc(OC)c(NC(=O)c2ccc(S(=O)(=O)N3CCN(C)CC3)cc2)c1,-1.22%
16,Cc1ccc(CNS(=O)(=O)c2ccc(-n3cnnn3)c(C)c2)cc1,5.67%
17,COc1cccc(-c2c(-c3cc(OC)cc(OC)c3)n(C)c3ccc(-c4cnc(N5CCOCC5)nc4)cc23)c1,6.76%
18,COc1cc(OC)cc(-c2c(C#Cc3ccsc3)c3cc(-c4ccc(CN5CCOCC5)cc4)ccc3n2C)c1,1.54%
19,COc1ccc(NS(=O)(=O)c2cccc(C(=O)N3CCN(Cc4ccc5c(c4)OCO5)CC3)c2)cc1,12.7%
20,O=Cc1cn(-c2ccccc2)nc1-c1cccnc1,-1.66%
21,O=C(/C=C/c1cn(-c2ccccc2)nc1-c1cccnc1)N1CCCCC1,-0.1%
22,Cc1nc2c(-c3ccccc3)c(C)nn2c(C)c1CCC(=O)N1CCC2(CC1)OCCO2,8.75%
